Rows were chosen to be rich in hits. Some 0.82% of all compounds tested hit in one or more screens of this group.
IP6K1 inhibitor = IP6K1 kinase inhibition; Q92551; IP6K1 kinase, ADP-Glo luminescence, 2 h; active compounds read low; activity change, % (series mostly up to about 58 µM); actives 0.81% (n = 140,000); AID 1645851; in the data active = activity change below about -25%
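ADP-Glo luminescence measures ADP made by human IP6K1 during a 2 h RT reaction with ATP/IP6 (mix at 1.3 mM/130 uM); top library doses 57.5 and 19.1 uM final.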
GPT2 inhibitor = blocks human glutamate pyruvate transaminase 2 | Recombinant GPT2, coupled pyruvate oxidase/HRP Amplex Red fluorescence | actives 0.25% (n = 100,000) | Q8TD30 | Potency, µM (top dose mostly 57.7 µM), without a hit: at the top dose activity change, negative = inhibition, most hits filed as inhibitors | AID 1671188; note: potency is the fitted concentration of half-maximal effect; nearly all actives have a fitted effect of over 60% in size
Target sequence (Q8TD30 whole entry, looked up): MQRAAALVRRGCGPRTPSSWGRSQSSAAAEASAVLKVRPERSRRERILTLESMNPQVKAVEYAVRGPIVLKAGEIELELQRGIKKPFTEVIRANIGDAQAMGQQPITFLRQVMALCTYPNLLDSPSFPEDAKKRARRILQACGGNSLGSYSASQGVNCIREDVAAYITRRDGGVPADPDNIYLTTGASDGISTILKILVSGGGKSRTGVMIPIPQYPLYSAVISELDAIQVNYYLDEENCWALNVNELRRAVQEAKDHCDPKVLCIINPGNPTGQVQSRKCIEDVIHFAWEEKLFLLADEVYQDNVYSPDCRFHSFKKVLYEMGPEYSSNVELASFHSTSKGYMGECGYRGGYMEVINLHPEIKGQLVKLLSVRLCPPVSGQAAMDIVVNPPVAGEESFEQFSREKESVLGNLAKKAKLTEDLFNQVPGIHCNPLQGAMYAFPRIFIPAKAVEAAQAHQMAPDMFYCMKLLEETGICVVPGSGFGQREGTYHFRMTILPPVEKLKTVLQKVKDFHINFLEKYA
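Recombinant GPT2 (10ng/uL) with 250uM a-KG and 2mM L-alanine, 30 min at room temperature, in HEPES pH 7.5 buffer. Pyruvate detected by pyruvate oxidase/HRP/Amplex Red fluorescence after 30 min in the dark; AOA (50uM) as positive control.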
IP6K1 inh cnf = human IP6K1 inhibition, confirmatory; actives 13% (n = 1,200); Potency, µM (series often up to 49 µM), for inactives: at the top dose activity change, negative = inhibition, usual class: inhibitors; AID 1645852; shares compounds with IP6K1 inhibitor; recombinant IP6K1 kinase, ADP-Glo luminescence, 2 h; note: potency is the fitted concentration of half-maximal effect; nearly all actives have a fitted effect of over 65% in size
Active calls of the source: *; ! = a repeat was not active; [ ] = another dose, or the depositor's remark. Unless noted, calls come from the whole dose curve; as a rule, active = well fitted curve in the direction sought with a large enough effect; inconclusive = small, poorly fitted or top-dose-only effect, or another doubt; inactive = no such curve, though single readings can be large; an effect the other way counts as inactive or inconclusive. % is set by controls: 0 for no effect and ±100 for the full control effect.

How did C[C@@H]1CN(C(=O)c2cnc3sccn3c2=O)C[C@@]1(O)C1CCC1 do in these assays?
IP6K1 inhibitor: -4; GPT2 inhibitor: 2%

What do the screens show for `O=C(c1ccno1)N1C[C@@H]2OCC(=O)N(Cc3ccccc3)[C@@H]2C1`?
IP6K1 inhibitor: -9; GPT2 inhibitor: 4%[88.5 µM]

Results for COc1ccc(NC(=O)c2ccnc(-c3nnc4ccc(Nc5ccccc5)nn34)c2)cn1 ?
IP6K1 inhibitor: -11; GPT2 inhibitor: 4%[88.5 µM]

Results for Cc1oc2c(c1C(=O)NCCN(C)C)CN(CCc1ccccc1)CC2 ?
IP6K1 inhibitor: 10; GPT2 inhibitor: inactive

What do the screens show for `CC(=O)c1cccc(NC(=O)Cn2ccn3nc(-c4ccccc4)c(CO)c3c2=O)c1`?
IP6K1 inhibitor: 4; GPT2 inhibitor: -7%

Results for Cc1ccc(SC2CCN(C(=O)c3cn(CCc4ccccc4)nn3)CC2)cc1 ?
IP6K1 inhibitor: 27; GPT2 inhibitor: -2%

What do the screens show for `Cc1ccc(CSc2ncc(Cl)c(C(=O)Oc3ccc(F)cc3)n2)cc1`?
IP6K1 inhibitor: -25*; IP6K1 inh cnf: 13%

How did CC(C)CN(CCNC(=O)c1cn(C)c2ccc(S(=O)(=O)N3CCCC3)cc2c1=O)CC(C)C do in these assays?
IP6K1 inhibitor: 29; IP6K1 inh cnf: -8%

How did O=C(NCc1cccs1)c1ccc2nnc(Cc3ccco3)n2c1 do in these assays?
IP6K1 inhibitor: -32*!; GPT2 inhibitor: inactive; IP6K1 inh cnf: inconclusive

What do the screens show for `CCN(CC)C(=O)Cn1c(=O)n(-c2ccc(Cl)cc2)c(=O)c2c3c(sc21)CCC3`?
IP6K1 inhibitor: -9

What do the screens show for `COCCn1c(CO)nnc1C1CC(NC(=O)c2c(C)noc2C)C1` (configuration not stated)?
IP6K1 inhibitor: 19; GPT2 inhibitor: -17%

What do the screens show for `CCSc1nc2sc3c(c2c(=O)n1-c1ccc(C)cc1)CCCC3`?
IP6K1 inhibitor: -6

What do the screens show for `COc1ccc(-c2nnc([C@H]3CCN(C(=O)c4ccccc4)C3)o2)cc1`?
IP6K1 inhibitor: -7; GPT2 inhibitor: -13%[88.5 µM]

What do the screens show for `COc1ccccc1N1CCN(C2CCCN(Cc3cccc(C)n3)C2)CC1` (configuration not stated)?
IP6K1 inhibitor: 7; GPT2 inhibitor: -26%

What do the screens show for `CCC(C(=O)NCc1ccccc1OC)n1nc(C)n2c(cc3sccc32)c1=O` (configuration not stated)?
IP6K1 inhibitor: -85*; IP6K1 inh cnf: 5%

What do the screens show for `COCCNC(=O)[C@@H]1C[C@@H](O)CN1C1CCN(C(=O)c2ccc3c(c2)OCO3)CC1`?
IP6K1 inhibitor: 6; GPT2 inhibitor: inactive

How did Cc1ccc(C(=O)N2CCC(n3cc(-c4nc(-c5ccccc5)no4)nn3)CC2)s1 do in these assays?
IP6K1 inhibitor: 4; GPT2 inhibitor: inactive

Results for O=C(c1ccc(N2CCCC2)nc1)N1CCC(N2CCOCC2)CC1 ?
IP6K1 inhibitor: 1; GPT2 inhibitor: -21%

What do the screens show for `CN(C)C(=O)c1cc(-c2ccccc2F)cc2c1OCCN2Cc1cccnc1`?
IP6K1 inhibitor: -18; GPT2 inhibitor: inconclusive

Results for O=C(c1n[nH]c2c1CCCC2)N1CCc2c(nc3cc(-c4ccccc4)[nH]n3c2=O)C1 ?
IP6K1 inhibitor: 48; GPT2 inhibitor: inactive

Results for CCCCC(=O)Nc1ccccc1C(=O)OCc1cc(=O)n2nc(C3CCCCC3)sc2n1 ?
IP6K1 inhibitor: -28*; IP6K1 inh cnf: -15%

Results for COc1ccc(C(=O)CN2CCN(S(=O)(=O)c3ccc(F)cc3)CC2)cc1 ?
IP6K1 inhibitor: 23

What do the screens show for `COc1ccc(-c2ccc3ncc(Nc4ccc5c(c4)OCO5)n3n2)cn1`?
IP6K1 inhibitor: -20; GPT2 inhibitor: inconclusive

Results for CCN(C)C(=O)C(C)N1CCc2onc(-c3ccc(-c4ccccc4)cc3)c2C1 (configuration not stated) ?
IP6K1 inhibitor: 36; GPT2 inhibitor: inconclusive

Results for CSc1ccc(/C=C/c2nc3ccccc3n2S(=O)(=O)c2ccc(F)c(C)c2)cc1 ?
IP6K1 inhibitor: -39*; IP6K1 inh cnf: inconclusive

How did COc1ccc(NC(=O)c2cc(-c3ccc[nH]3)n[nH]2)cc1OC do in these assays?
IP6K1 inhibitor: -2; GPT2 inhibitor: inactive
